Most compounds without a hit are left out; they make up all but 11% or so of the library.
Pf growth 96h: P. falciparum growth inhibition at 96 hours | Potency, µM (series often up to 28.7 µM), usual class: inhibitors | P. falciparum luciferase reporter growth, 96 h | actives 6.9% (n = 320,000)
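Infected RBCs, 2% Hct / 0.05% parasitemia final; luciferase-reporter P. falciparum; cpd 96 h, 37 C, 5% CO2; luciferase detection reagent; luminescence.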
AmpC no deterg: blocks E. coli AmpC beta-lactamase in detergent-free assay; actives 0.52% (n = 330,000); AID 485341; Potency, µM (highest dose often 57.1 µM), usual class: inhibitors; AmpC nitrocefin hydrolysis, absorbance 480 nm, 0.0001% Triton; further: nearly all actives have a fitted effect of over 20% in size
Target sequence (P00811 whole entry, looked up): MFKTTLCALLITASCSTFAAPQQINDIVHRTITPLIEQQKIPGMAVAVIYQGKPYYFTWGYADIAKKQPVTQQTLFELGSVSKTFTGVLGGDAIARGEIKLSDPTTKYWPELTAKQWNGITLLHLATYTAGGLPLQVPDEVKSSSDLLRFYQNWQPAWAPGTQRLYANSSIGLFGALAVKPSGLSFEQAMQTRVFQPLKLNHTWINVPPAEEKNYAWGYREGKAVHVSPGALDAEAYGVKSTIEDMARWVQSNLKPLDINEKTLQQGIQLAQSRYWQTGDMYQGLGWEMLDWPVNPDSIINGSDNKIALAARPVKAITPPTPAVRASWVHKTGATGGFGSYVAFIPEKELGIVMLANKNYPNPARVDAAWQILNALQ
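20 mM phosphate pH 7.0 + 0.01% (detergent screen) or 0.0001% Triton X-100; 5.3 nM AmpC reagent; cpd preinc 15 min RT; nitrocefin (800 uM stock) to start; A480 q20 s × 4 min; Activity was normalised to no-enzyme and no-compound control wells.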
AmpC inh detg: AmpC beta-lactamase inhibition with detergent present | P00811 | AmpC hydrolysis of nitrocefin, absorbance 480 nm, 0.01% Triton | Potency, µM (series often up to 114 µM), hits mostly inhibitors | actives 0.041% (n = 370,000) | AID 485294; further: nearly all actives have a fitted effect of over 25% in size
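20 mM phosphate pH 7.0 + 0.01% (detergent screen) or 0.0001% Triton X-100; 5.3 nM AmpC reagent; cpd preinc 15 min RT; nitrocefin (800 uM stock) to start; A480 q20 s × 4 min; Activity was normalised to no-enzyme and no-compound control wells.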
HCV inhibitor: inhibitors of hepatitis C virus infection. Huh7.5.1 HCVcc-Cre infection, luciferase reporter, 44 h. Potency, µM (doses to about 41.8 µM), usual class: inhibitors. actives 3.4% (n = 340,000). AID 651820
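Infectious HCV cell culture screen: compound-treated cells (1,000/well, pre-plated 4 h) are infected with HCVcc-Cre at roughly 0.5 moi and grown 44 h. Infection is quantified by luciferase signal after 15 min substrate incubation at room temperature.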
Pf growth 48h: inhibits P. falciparum growth in the first generation, 48 h | P. falciparum luciferase growth in erythrocytes, 48 h | AID 504832 | Potency, µM (titrated, usually from 28.7 µM), usual class: inhibitors | actives 5.9% (n = 310,000)
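Luminescence readout; reporter = integrated firefly luciferase in P. falciparum. RBC culture at 2% hematocrit, 0.1% parasitemia final, 37 C/5% CO2; decreased signal taken as growth inhibition.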
AMA1 RON2 block: AMA1-RON2 (P. falciparum) interaction inhibition; Potency, µM (highest dose often 58.2 µM), usual class: inhibitors; AlphaScreen AMA1-biotinylated RON2 peptide binding; AID 720542; actives 0.2% (n = 360,000); further: nearly all actives have a fitted effect of over 45% in size
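AMA1 (3D7) with his tag at 25 nM final met compounds first, then biotinylated RON2 peptide at 25 nM; detection used donor plus acceptor beads, 10 µg/mL apiece, read by AlphaScreen after 30 min at room temperature.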
Hits are given with their value; – = inactive; ? = inconclusive; · = not tested or not shown; ! = repeats disagree; [ ] = dose if it differs, or a comment. The call rests on the fitted dose curve; in most records, active means well fitted curve in the direction sought with a large enough effect; inconclusive means small, poorly fitted or top-dose-only effect, or another doubt; inactive means no such curve, though single readings can be large; an effect the other way counts as inactive or inconclusive.

SMILES | Pf growth 96h | AmpC no deterg | AmpC inh detg | HCV inhibitor | Pf growth 48h | AMA1 RON2 block
CCCC(=NCCc1c(C)[nH]c2ccccc12)C1=C(O)CC(c2ccccc2)CC1=O (stereo not drawn) | – | – | – | ? | 13µM | ?
CC1CCN(c2nnc(-n3cccc3CNc3cccc(F)c3)s2)CC1 | · | · | – | · | · | ·
CCOc1ccc(C(CC(=O)Nc2cc(C)c(Cl)cc2OC)N2Cc3ccccc3C2=O)cc1OC (stereo not drawn) | · | · | – | · | · | ·
Cc1cc(O)c(C(C)C)cc1Cl | 15µM | · | · | · | ? | ·
CCOc1ccc(NC(=O)Cn2cnc3c(oc4ccccc43)c2=O)cc1 | · | · | – | · | · | ·
COC(=O)C1=C(c2ccc(F)cc2OCc2ccccc2)C[C@@H]2CC[C@H]1N2C(=O)NCCO | ? | – | – | – | ? | –
CC1CCN(S(=O)(=O)c2c[nH]c(=O)[nH]c2=O)CC1 | – | – | – | 10µM | – | –
CCOC(=O)CSc1nnc(NC(=O)c2cccc([N+](=O)[O-])c2)s1 | 12µM | – | ? | – | – | –[2.32 µM]
Cc1ccc(S[C@@H](CCN2CC[C@H](C)CCC2=O)c2ccccc2)cc1 | 9.28µM | – | – | ? | ? | –
Cc1cc(C)c(N=Cc2c(O)[nH]c(=O)[nH]c2=O)c(C)c1 | 3.29µM | – | – | – | – | –
N#Cc1c2n(c3c(=O)n(Cc4ccccc4Cl)cnc13)CCCC2 | · | – | – | 11.2µM | – | –
Cc1cccc(NC(=O)C2CCN(S(=O)(=O)c3ccc4c(c3)CCCC(=O)N4)CC2)c1 | · | · | – | · | · | ·
C=CCOc1ccccc1OCC(O)CNC(C)C (stereo not drawn) | – | – | ? | 1µM | – | –
CCc1ccc(OCC(=O)Nc2cc3oc4ccccc4c3cc2OC)c(Br)c1 | · | · | – | · | · | ·
O=C(O)c1cccc2c1NC(c1cccc([N+](=O)[O-])c1)C1CC(Sc3ccccc3[N+](=O)[O-])C(Cl)C21 (stereo not drawn) | – | ? | – | – | ? | –
O=C(Nc1ccc(F)cc1)[C@H](Cc1ccccc1)N1Cc2ccccc2C1=O | · | · | – | · | · | ·
COC(=O)C1=C(c2ccc(F)cc2OCc2ccccc2)C[C@@H]2CC[C@H]1N2C(=O)NCc1ccc2c(c1)OCO2 | ? | – | – | 10µM | 2.9µM | –
C=CCn1c(SCc2ccccc2Cl)nnc1-c1sc2nc(C)cc(C)c2c1N | ? | – | – | ? | 12µM | –
Cc1ccccc1-c1nnc(SCC(=O)N2CCCCC2)o1 | · | · | – | · | · | ·
Brc1ccccc1Cn1c(-c2cscn2)nc2ccccc21 | 10µM | – | – | ? | · | –
COc1ccccc1CNC(=O)C1CCCN(c2nnc(-n3c(C)ccc3C)s2)C1 (stereo not drawn) | · | · | – | · | · | ·
CN(C)C1(c2nnnn2-c2ccc(Cl)cc2)CCCCC1 | ? | – | – | – | · | –
COc1cc(NC(=O)c2ccc(N)nc2)cc(C(=O)Nc2cccc(C(F)(F)F)c2)c1 | 0.74µM | – | – | – | 0.74µM | ?
Cc1ccc(S(=O)(=O)N(C)C)cc1NC(=O)C(C)N(C)Cc1sccc1C (stereo not drawn) | – | – | – | 7.1µM | ? | –
COc1cccc(NC2c3ccccc3C(=O)N2Cc2ccco2)c1 (stereo not drawn) | ? | – | – | ? | · | –
C=CCCC(=O)N1CCCC(Cc2cccc(Cl)c2)(C(=O)OCC)C1 (stereo not drawn) | 11.7µM | – | ? | ? | – | –
CN(C)C(=O)CN1CCN(Cc2cn(C)nc2-c2ccc3c(c2)OCCO3)CC1 | 10µM | – | – | – | – | –

High-throughput results (PubChem BioAssay)
